Results from PubChem BioAssay (NCATS).
Results filed as inconclusive are left out. Activity calls are given as the source filed them. Unless noted, the call rests on the fitted dose curve; in most records, active means well fitted curve in the direction sought with a large enough effect; inconclusive means small, poorly fitted or top-dose-only effect, or another doubt; inactive means no such curve, though single readings can be large; an effect the other way counts as inactive or inconclusive.

Legend:
[1] = molecular target: Ubiquitin carboxyl-terminal hydrolase 2 (Homo sapiens) (UniProt O75604); test: qHTS for Inhibitors of Ubiquitin-specific Protease USP2a Using CHOP2 as the Reporter: K484 Substrate (AID 652173);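 further: cleavage of internally quenched K48 di-ubiquitin substrate measured as rising fluorescence over time; potency means the concentration at half of the fitted maximal effect; nearly all actives have a fitted effect of over 70% in size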
Procedure, shortened: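 USP2 (dispensed at 5 nM) was pinned with compounds, then DiUb K48 internally quenched fluorescent substrate (dispensed at 100 nM) was added. The buffer was 20 mM Tris pH 8, 2 mM beta-mercaptoethanol and 0.05% CHAPS. Cleavage was read kinetically as rising fluorescence, Ex 525/Em 598.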

[2] = molecular target: Calcium and integrin-binding protein 1 (Homo sapiens) (UniProt Q99828); test: Primary qHTS for Identification of Calcium Integrin Binding Protein 1 (CIB1) Competitor (AID 1508620);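 further: GST tagged CIB1 binding a fluorescein labelled alphaIIb integrin peptide tracer; top concentration of the series differs between compounds; on the % scale 0 is the no-effect control and ±100 the full control effect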
Procedure, shortened: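 CIB1-GST (1 uM final) and compound incubated 15 min at room temperature before adding FITC-alphaIIb peptide tracer (100 nM final). Competition for binding read by fluorescence polarization (ex 480, em 540) after another 15 min at room temperature.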

[3] = molecular target: Cytochrome P450 3A4 (Homo sapiens) (UniProt P08684); test: qHTS Assay for Inhibitors and Substrates of Cytochrome P450 3A4 (AID 884); further: potency means the concentration at half of the fitted maximal effect; nearly all actives have a fitted effect of over 50% in size
Procedure, shortened: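 20 nM human CYP3A4 with 25 uM Luciferin-PPXE (at KM) in 200 mM KPO4, preincubated 10 min with compound; NADPH regeneration started a 60 min RT reaction. Luciferin detected by luminescence, normalized to 57 uM ketoconazole as full inhibition.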

[4] = molecular target: Cytochrome P450 3A4 (Homo sapiens) (UniProt P08684); test: qHTS Assay for Activators of Cytochrome P450 3A4 (AID 885); further: nearly all actives have a fitted effect of over 65% in size
Procedure, shortened: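 Steps: enzyme/substrate mix dispensed; compound added, 10 min RT; NADPH regeneration solution added, 60 min RT; luciferin detection buffer stops reaction; 20 min later luminescence measured.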

[5] = molecular target: Lysosomal acid glucosylceramidase (Homo sapiens) (UniProt P04062); test: Glucocerebrosidase-p2 (AID 348; in the data active means potency below about 10 µM; further: potency means the concentration at half of the fitted maximal effect); settings: purified GBA, blue fluorogenic substrate, 40 min
Procedure, shortened: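 Compounds titrated from 0.6 nM upwards against 0.2 nM enzyme in pH 5.9 citric acid/KH2PO4, taurocholate, tween-20; blue fluorogenic substrate 80 uM, 40 min room temperature, stopped and read Ex 365/Em 440 for AC50.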

[6] = molecular target: Glucocorticoid receptor (Homo sapiens) (UniProt P04150); test: GR-GFP Redistribution (AID 450;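 active means compounds whose dose series gives a full or clear partial fitted curve of increased nuclear translocation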; further: potency means the concentration at half of the fitted maximal effect); settings: U2OS GR-GFP nuclear translocation, laser cytometry, 2 h
[7] = molecular target: Glucocorticoid receptor (Homo sapiens) (UniProt P04150); test: GR-EFC Redistribution (AID 451; calls by dose curve; further: potency means the concentration at half of the fitted maximal effect); settings: CHO-K1 GR-EFC translocation, beta-gal luminescence, 2 h
Procedure, shortened: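 Translocation of GR-ED fusion to nuclear EA restores b-gal, read by luminescence after 1 h room-temperature detection. Engineered CHO-K1 biosensor cells, 1,000/well, exposed 2 h at 37 C to titrations up to 46 uM final.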

[8] = molecular target: Cytochrome P450 2C9 (Homo sapiens) (UniProt P11712); test: qHTS Assay for Inhibitors and Substrates of Cytochrome P450 2C9 (AID 883); further: potency means the concentration at half of the fitted maximal effect; nearly all actives have a fitted effect of over 60% in size
Procedure, shortened: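 Inhibition of CYP2C9 is scored as loss of luminescence, with 57uM sulphaphenazole defining 100% inhibition. Substrate Luciferin-H is used at 100uM, equal to its KM; enzyme at 10nM in 25mM KPO4, 60 min at 37C with NADPH regeneration.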

[9] = qHTS Assay for Identification of Small Molecule Agonists for Hypoxia Response Element Signaling Pathway (AID 914; active means well fitted activation curve with a large enough effect in the signal ratio, with a control signal flat, not every such curve was filed as active; the % refers to the signal ratio; further: potency means the concentration at half of the fitted maximal effect); settings: ME-180 HRE-bla reporter, beta-lactamase ratio, CoCl2, 17 h; activation: stronger effect = higher value
Procedure, shortened: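 HRE-bla ME-180 cells, overnight plating in Opti-MEM with 0.5% dialyzed FBS; cpd titration + EC50 CoCl2, 17 h, 37 degrees Celsius; CCF4 2.5 h RT; 460/530 nm ratio; AC50.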

[10] = qHTS Assay for Lipid Storage Modulators (AID 1519; calls by dose curve); settings: Drosophila S3 cells, BODIPY lipid droplet/cell ratio, laser cytometry, cells loaded with oleic acid; for activity change, negative = inhibition: at 57.5 µM (top of the series)
Procedure, shortened: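 Cells seeded at 5,000 per well were treated with compounds over a concentration series and loaded with oleic acid (400 uM, as added). Lipid droplet fluorescence (488 nm excitation, 500-530 nm channel) was read by laser-scanning cytometry and normalized to 20 uM Triacsin C.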

[11] = molecular target: Dual specificity protein kinase CLK4 (Homo sapiens) (UniProt Q9HAZ1); test: qHTS Assay for Inhibitors of CDC-like Kinase 4 (Kinase-Glo Assay) (AID 1770); further: on the % scale 0 is the no-effect control and ±100 the full control effect; nearly all actives have a fitted effect of over 65% in size
Procedure, shortened: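 25 nM Clk4 with 100 uM RS repeat peptide and 1 uM ATP (final) in Tris pH7.5, 10 mM MgCl2, 4.5 h at room temperature. Remaining ATP measured by Kinase-Glo luciferase luminescence.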

[12] = molecular target: Dual specificity protein kinase CLK4 (Homo sapiens) (UniProt Q9HAZ1); test: qHTS Assay for Inhibitors of CDC-like Kinase 4 (ADP-Glo Assay) (AID 1771); further: on the % scale 0 is the no-effect control and ±100 the full control effect; nearly all actives have a fitted effect of over 70% in size
Procedure, shortened: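 Clk4 (25 nM) was incubated 1 hr at room temperature with 100 uM RS repeat peptide and 1 uM ATP in buffer with 2 mM MgCl2, 0.5 mM EGTA, 2.5 mM DTT. ADP formed was quantified by ADP-Glo luminescence.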

[13] = molecular target: Dual specificity protein kinase CLK4 (Homo sapiens) (UniProt Q9HAZ1); test: qHTS Assay for Inhibitors of CDC-like Kinase 4 (ADP-FP Assay) (AID 1795);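 further: recombinant human CLK4 phosphorylating RS repeat peptide at 1 µM ATP; on the % scale 0 is the no-effect control and ±100 the full control effect; nearly all actives have a fitted effect of over 60% in size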
Procedure, shortened: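 Recombinant Clk4 (6.25 nM) phosphorylated 100 uM RS repeat peptide with 1 uM ATP in 25 mM Tris pH 7.5, 10 mM MgCl2, 0.5 mM EGTA, 2.5 mM DTT, 0.01% Triton X-100 for 1 h. ADP was detected by Transcreener ADP2 competitive fluorescence polarization after 30 min at room temperature.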

[14] = molecular target: Ubiquitin carboxyl-terminal hydrolase 1 (Homo sapiens) (UniProt O94782); test: Inhibitors of USP1/UAF1: Pilot qHTS (AID 504865);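 further: rhodamine fluorescence freed from ubiquitin-rhodamine substrate followed over time; top concentration of the series differs between compounds; on the % scale 0 is the no-effect control and ±100 the full control effect; nearly all actives have a fitted effect of over 35% in size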
Procedure, shortened: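 USP1/UAF1 complex at 1 nM preincubated 15 min at room temperature with compound, then Ub-Rho substrate added at 150 nM final. Fluorescence (480/540 nm) read kinetically in 50 mM HEPES pH 7.8, 0.5 mM EDTA, 1 mM TCEP, 0.1 mg/ml BSA, 0.01% Tween-20.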

[15] = Counterscreen qHTS for small molecule stabilizers of the endoplasmic reticulum resident proteome: GLuc-NoTag assay (AID 1508627);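 further: SH-SY5Y cells given compound then 100 nM thapsigargin to empty ER calcium; 0% = thapsigargin alone and -100% = DMSO vehicle control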
Procedure, shortened: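 Luminescence of Gaussia luciferase secreted into the medium (coelenterazine, 0.07x final, unlysed cells) was the read-out. Human SH-SY5Y neuroblastoma cells constitutively secreting untagged GLuc received compound for 19 h, then 100 nM thapsigargin for 4 h.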

[16] = Confirmatory qHTS for small molecule stabilizers of the endoplasmic reticulum resident proteome: Secreted ER Calcium Modulated Protein (SERCaMP) assay (AID 1508628); further: nearly all actives have a fitted effect of over 40% in size; further: potency means the concentration at half of the fitted maximal effect
Procedure, shortened: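 We seeded SH-SY5Y-GLuc-SERCaMP cells, added compounds (three concentrations in the primary run, eleven up to 76.6 uM in confirmation), incubated 16 h, depleted ER calcium with thapsigargin, and read luciferase 4 h later.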

[17] = AP1 Signaling Pathway (AID 357; active means well fitted curve in either direction with a large enough effect, not every such curve was filed as active;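 further: ME-180 reporter cells stimulated with EGF at its EC50 level; on the % scale 0 is the no-effect control and ±100 the full control effect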); settings: ME-180 AP-1-bla reporter, EGF-induced, beta-lactamase ratio, 5 h; at 7.69 µM (top of the series) unless noted
Procedure, shortened: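 A ratiometric CCF4 readout (405 nm excitation; 460 and 530 nm emission) quantified AP-1-driven beta-lactamase in ME-180 cells after 5 h with compound and EC50 EGF; AC50 values were derived for activators and inhibitors.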

[18] = NFAT Signaling Pathway (AID 444; active means well fitted curve in either direction with a large enough effect, not every such curve was filed as active;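 further: carbachol stimulus at about its EC50 of 1 µM final; on the % scale 0 is the no-effect control and ±100 the full control effect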); settings: Jurkat NFAT-bla M1, carbachol, beta-lactamase ratio, 5 h; at 7.69 µM (top of the series) unless noted
Procedure, shortened: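 Read-out: CCF4 FRET ratio (460 nm/530 nm) after 1 h RT dye loading, used for %activity and AC50 from titration series. Cells: Jurkat NFAT-β-lactamase/M1 line, treated with compound plus 1 uM carbachol for 5 h, 37 °C.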

[19] = Stat Signaling Pathway (AID 446; active means well fitted curve in either direction with a large enough effect, not every such curve was filed as active;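 further: ME-180 cervical cancer cells given 40 pM IL-6 alongside compound; SIE-controlled beta-lactamase reporter measured as 460/530 nm FRET emission ratio; on the % scale 0 is the no-effect control and ±100 the full control effect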); settings: ME-180 SIE beta-lactamase reporter, IL-6 stimulated, 5 h; at 7.69 µM (top of the series) unless noted
Procedure, shortened: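 Screening format detects activators and inhibitors alike: ME-180 SIE-bla cells stimulated at 40 pM IL-6 for 5 hrs with compound, then dual-emission beta-lactamase read at 405 nm excitation.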

[20] = molecular target: Mitogen-activated protein kinase 10 (Mus musculus) (UniProt Q61831); test: JNK3 AlphaScreen Assay (AID 530; active means well fitted curve in either direction with a large enough effect, not every such curve was filed as active)
Procedure, shortened: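 Room-temperature AlphaScreen kinase assay; pre-activated HepG2 lysate as JNK3 source, biotin-GST-cJun(1-79) substrate, 10 uM ATP, compound 15 min preincubation.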

[21] = molecular target: 3',5'-cyclic-AMP phosphodiesterase 4B (Homo sapiens) (UniProt Q07343); test: qHTS Assay for Inhibitors of PDE-IV (AID 607; active means well fitted activation curve with a large enough effect in the main read-out, with a control signal flat, not every such curve was filed as active; further: % of control where 0% means no effect)
Procedure, shortened: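 The readout is membrane depolarisation from a cAMP-sensing CNG channel, detected with a potential dye at ex 535/em 590. Cells were HEK293-derived (endogenous PDE-IV) at 1000 cells/well, titrated up to 22.9 uM final.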

[22] = Cell Viability qHTS for small molecule stabilizers of the endoplasmic reticulum resident proteome (AID 1508629); settings: cell viability counter-screen, 100 nM thapsigargin for final 4 h
[23] = molecular target: Cytochrome P450 1A2 (Homo sapiens) (UniProt P05177); test: p450-cyp1a2 (AID 410; calls by dose curve; further: potency means the concentration at half of the fitted maximal effect)
Procedure, shortened: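 Human CYP1A2 (20nM) demethylated Luciferin-ME at its Km (100uM) in 100mM KPO4. After 10 min compound preincubation, NADPH regeneration ran the reaction 60 min at room temperature. Luciferin was read by luminescence, normalized to 57 uM furafylline.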

[24] = measured here: cell count channel max response
[25] = measured here: lipid channel max response

Dual specificity protein kinase CLK4 (Homo sapiens), sequence (Q9HAZ1 whole entry, looked up): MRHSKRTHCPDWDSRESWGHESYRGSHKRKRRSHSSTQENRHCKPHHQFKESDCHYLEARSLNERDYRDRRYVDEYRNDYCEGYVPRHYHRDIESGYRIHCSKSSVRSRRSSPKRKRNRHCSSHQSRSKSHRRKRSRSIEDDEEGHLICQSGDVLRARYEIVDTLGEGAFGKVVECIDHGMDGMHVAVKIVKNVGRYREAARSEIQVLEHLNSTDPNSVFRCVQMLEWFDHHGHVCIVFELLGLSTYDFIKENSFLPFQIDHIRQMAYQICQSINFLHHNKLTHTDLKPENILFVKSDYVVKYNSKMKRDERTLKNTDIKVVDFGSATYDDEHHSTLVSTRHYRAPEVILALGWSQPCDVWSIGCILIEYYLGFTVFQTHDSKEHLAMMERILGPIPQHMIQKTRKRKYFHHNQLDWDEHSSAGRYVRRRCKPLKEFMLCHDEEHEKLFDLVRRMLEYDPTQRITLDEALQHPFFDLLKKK
Cytochrome P450 3A4 (Homo sapiens), sequence (P08684 whole entry, looked up): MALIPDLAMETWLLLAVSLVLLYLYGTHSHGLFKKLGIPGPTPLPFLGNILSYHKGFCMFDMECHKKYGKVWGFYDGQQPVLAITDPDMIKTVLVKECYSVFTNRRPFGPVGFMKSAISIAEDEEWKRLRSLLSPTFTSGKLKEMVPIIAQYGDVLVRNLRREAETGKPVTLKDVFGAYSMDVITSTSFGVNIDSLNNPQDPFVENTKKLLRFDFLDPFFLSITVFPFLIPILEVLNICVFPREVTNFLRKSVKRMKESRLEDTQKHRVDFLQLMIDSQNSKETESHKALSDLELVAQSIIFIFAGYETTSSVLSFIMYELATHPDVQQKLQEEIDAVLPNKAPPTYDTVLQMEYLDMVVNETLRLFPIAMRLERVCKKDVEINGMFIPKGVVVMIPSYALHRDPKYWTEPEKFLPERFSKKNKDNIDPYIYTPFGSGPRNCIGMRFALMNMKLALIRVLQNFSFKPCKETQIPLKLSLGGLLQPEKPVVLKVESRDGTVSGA
Glucocorticoid receptor (Homo sapiens), sequence (P04150 whole entry, looked up, the tested form may be a part): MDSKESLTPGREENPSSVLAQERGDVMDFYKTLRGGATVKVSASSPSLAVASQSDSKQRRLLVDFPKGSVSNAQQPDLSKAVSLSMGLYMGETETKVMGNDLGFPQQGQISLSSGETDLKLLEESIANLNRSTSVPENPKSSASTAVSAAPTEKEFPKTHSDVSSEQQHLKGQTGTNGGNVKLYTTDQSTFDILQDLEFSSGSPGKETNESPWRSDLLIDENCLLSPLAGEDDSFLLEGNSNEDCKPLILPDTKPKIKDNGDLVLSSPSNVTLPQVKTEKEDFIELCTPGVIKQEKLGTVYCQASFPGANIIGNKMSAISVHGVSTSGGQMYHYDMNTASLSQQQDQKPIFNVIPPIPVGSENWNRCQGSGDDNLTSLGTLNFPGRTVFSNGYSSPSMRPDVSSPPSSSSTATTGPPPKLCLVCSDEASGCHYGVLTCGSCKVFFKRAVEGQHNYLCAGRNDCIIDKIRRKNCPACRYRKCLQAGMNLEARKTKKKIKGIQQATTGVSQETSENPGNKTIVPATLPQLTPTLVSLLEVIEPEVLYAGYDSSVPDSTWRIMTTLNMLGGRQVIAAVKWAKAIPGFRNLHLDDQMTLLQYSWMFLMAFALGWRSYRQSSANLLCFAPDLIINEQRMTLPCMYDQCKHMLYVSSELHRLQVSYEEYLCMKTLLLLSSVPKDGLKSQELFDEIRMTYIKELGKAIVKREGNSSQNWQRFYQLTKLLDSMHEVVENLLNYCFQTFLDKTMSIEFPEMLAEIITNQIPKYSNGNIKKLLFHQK
Ubiquitin carboxyl-terminal hydrolase 1 (Homo sapiens), sequence (O94782 whole entry, looked up): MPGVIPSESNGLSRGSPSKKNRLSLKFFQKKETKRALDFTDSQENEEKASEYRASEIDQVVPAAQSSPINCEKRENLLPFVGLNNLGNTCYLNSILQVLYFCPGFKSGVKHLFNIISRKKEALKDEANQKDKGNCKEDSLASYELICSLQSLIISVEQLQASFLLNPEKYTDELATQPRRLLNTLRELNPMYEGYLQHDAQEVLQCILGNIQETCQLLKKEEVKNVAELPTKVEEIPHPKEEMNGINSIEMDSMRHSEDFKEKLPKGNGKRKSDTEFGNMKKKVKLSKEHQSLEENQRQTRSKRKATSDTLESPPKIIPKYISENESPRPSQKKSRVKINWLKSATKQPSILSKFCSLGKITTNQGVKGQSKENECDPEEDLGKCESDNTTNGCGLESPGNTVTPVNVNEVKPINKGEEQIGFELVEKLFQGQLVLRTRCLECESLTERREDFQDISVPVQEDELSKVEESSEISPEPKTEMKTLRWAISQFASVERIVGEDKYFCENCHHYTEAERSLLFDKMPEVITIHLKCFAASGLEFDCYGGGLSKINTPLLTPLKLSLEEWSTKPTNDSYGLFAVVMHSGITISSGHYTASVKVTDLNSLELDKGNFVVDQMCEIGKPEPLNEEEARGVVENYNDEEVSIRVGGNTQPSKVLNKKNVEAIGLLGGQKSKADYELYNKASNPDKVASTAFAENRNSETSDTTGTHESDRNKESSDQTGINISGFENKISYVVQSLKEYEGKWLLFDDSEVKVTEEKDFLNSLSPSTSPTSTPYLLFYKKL
Lysosomal acid glucosylceramidase (Homo sapiens), sequence (P04062 whole entry, looked up): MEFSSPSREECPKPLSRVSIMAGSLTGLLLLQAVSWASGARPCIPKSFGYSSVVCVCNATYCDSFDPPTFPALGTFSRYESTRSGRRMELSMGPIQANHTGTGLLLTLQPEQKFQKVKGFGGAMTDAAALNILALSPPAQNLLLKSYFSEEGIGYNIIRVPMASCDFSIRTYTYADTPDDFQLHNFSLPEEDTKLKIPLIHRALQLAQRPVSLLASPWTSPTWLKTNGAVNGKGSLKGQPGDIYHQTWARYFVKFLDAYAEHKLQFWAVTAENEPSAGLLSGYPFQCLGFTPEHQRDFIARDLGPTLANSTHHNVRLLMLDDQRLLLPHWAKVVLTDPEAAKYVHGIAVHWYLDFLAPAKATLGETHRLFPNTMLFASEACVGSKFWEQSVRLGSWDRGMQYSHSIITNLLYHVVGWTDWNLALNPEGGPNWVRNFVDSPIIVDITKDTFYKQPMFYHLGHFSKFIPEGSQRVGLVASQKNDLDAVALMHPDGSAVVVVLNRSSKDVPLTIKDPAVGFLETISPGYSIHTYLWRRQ
Calcium and integrin-binding protein 1 (Homo sapiens), sequence (Q99828 whole entry, looked up): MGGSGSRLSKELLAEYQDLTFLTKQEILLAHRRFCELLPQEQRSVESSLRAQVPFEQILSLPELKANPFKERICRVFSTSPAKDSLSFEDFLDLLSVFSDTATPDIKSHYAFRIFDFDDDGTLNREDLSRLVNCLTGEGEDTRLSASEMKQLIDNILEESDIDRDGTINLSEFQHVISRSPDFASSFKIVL
3',5'-cyclic-AMP phosphodiesterase 4B (Homo sapiens), sequence (Q07343 whole entry, looked up): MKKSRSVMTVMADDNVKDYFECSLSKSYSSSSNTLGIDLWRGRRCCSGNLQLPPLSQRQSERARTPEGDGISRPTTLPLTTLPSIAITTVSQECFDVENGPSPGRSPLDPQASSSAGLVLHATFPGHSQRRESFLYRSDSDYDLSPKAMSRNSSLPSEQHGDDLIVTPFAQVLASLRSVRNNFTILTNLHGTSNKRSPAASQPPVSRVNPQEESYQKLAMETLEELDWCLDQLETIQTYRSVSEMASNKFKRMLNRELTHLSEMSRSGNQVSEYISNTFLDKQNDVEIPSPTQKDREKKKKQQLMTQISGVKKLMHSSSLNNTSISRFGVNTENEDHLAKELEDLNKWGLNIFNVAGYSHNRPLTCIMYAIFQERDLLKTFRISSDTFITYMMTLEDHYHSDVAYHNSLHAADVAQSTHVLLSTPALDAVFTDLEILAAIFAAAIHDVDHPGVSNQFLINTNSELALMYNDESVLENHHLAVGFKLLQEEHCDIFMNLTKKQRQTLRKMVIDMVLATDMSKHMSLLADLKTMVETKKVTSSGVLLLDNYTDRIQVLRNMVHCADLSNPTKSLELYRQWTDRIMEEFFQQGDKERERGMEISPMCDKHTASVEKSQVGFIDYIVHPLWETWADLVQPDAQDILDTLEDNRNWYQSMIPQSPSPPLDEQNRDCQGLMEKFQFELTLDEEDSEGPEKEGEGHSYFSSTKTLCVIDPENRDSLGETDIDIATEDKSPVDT
Ubiquitin carboxyl-terminal hydrolase 2 (Homo sapiens), sequence (O75604 whole entry, looked up): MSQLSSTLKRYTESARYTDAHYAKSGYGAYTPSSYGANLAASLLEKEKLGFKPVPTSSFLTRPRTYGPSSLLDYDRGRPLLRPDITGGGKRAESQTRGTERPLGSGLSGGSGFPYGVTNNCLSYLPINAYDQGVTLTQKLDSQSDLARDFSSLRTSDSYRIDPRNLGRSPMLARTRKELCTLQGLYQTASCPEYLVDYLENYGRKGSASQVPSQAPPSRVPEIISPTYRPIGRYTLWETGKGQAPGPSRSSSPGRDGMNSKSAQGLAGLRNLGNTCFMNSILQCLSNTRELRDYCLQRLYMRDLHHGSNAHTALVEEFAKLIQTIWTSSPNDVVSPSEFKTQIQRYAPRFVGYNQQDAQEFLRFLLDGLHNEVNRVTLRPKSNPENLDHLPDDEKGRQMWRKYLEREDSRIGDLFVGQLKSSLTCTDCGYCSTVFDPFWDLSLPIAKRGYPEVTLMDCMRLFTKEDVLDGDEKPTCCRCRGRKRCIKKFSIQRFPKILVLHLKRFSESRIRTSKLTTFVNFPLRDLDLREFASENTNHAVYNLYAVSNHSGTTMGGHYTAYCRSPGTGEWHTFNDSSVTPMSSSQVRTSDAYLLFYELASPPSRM

Cc1ccc(S(=O)(=O)Nc2ccc(C(=O)Nc3nc(-c4ccc(Cl)cc4)cs3)cc2)cc1
active: Potency [1] 3.06 µM
inactive: Potency [2]

Cc1nc(NCc2ccccc2)c2nc(-c3ccccc3)n(CCN3CCCC3)c2n1
active: Potency [3] 10 µM
inactive: Potency [4] | Potency [2]

CN1CCN(c2ncc3nc(-c4ccccc4)c(=O)n(CCc4ccccc4)c3n2)CC1
-5.21%: max response [10, 25]
inactive: Potency [5] > 11.4 µM | Potency [6] > 9.22 µM | Potency [7] > 46 µM | activity change, negative = inhibition [10] -1.95% | Potency [11] | Potency [12] | Potency [13] | Potency [14] | Potency [15]
-2.1%: max response [10, 24]
active: Potency [8] 3.16 µM | Potency [9] 3.16 µM | Potency [16] 39.8 µM

O=C(Nc1cccc(F)c1)N1CCC2(CC1)CCN(S(=O)(=O)c1ccccc1)CC2
0.271%: max response [10, 24]
1.82%: max response [10, 25]
inactive: Potency [5] > 11.4 µM | activity change, negative = inhibition [17] -14.1% | activity change, negative = inhibition [18] 11.4% | activity, negative = inhibition [19] -8.13% | Potency [7] > 46 µM | outcome [20] | Potency [21] | activity change, negative = inhibition [10] -0.528% | Potency [15] | Potency [16] | max response [22] 3.59%

Cc1nc2cnc(N3CCNCC3)nc2n(Cc2cccs2)c1=O
active: Potency [23] 0.631 µM | Potency [3] 3.16 µM | Potency [16] 25.1 µM
28.9%: max response [10, 25]
inactive: activity change, negative = inhibition [17] -0.143% | activity change, negative = inhibition [18] 6.53% | activity, negative = inhibition [19] 3.44% | Potency [6] > 9.22 µM | Potency [7] > 46 µM | outcome [20] | Potency [21] | Potency [4] | activity change, negative = inhibition [10] 6.29% | Potency [11] | Potency [12] | Potency [13] | Potency [14] | Potency [15] | max response [22] 3.08%
24.4%: max response [10, 24]
